For experiment [1], the target named is D(1A) dopamine receptor (Homo sapiens) (UniProt P21728). The experiment can be described thus: NVS_GPCR_hDRD1: NovaScreen (NVS) G Protein-Coupled Receptor Assay for human Dopamine Receptor D1 (DRD1) (AID 2283269). In outline: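 Extracted HEK293 DRD1 is incubated 1 h with compound and a tritiated or iodinated radioligand, then filtered and counted. Screening runs 25 uM in duplicate with on-plate positive and negative controls.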

In experiment [2] the target is human Neurokinin, NK2 Receptor, TACR2 (gene 6865) (UniProt P21452). Nature of the experiment: NVS_GPCR_hNK2: NovaScreen (NVS) G Protein-Coupled Receptor Assay for human Neurokinin, NK2 Receptor (AID 2283278).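 Also: actives reduce bound radioligand signal relative to DMSO baseline.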 In outline:
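Test chemicals displace a radioligand from receptor prepared from CHO cells in a cell-free format, read after 4 hours by scintillation counting on filters. Screening starts at 25 uM in duplicate, and active chemicals then go to concentration series.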

Experiment [3] concerns the target human Thromboxane A2 Receptor (TXA2), TBXA2R (gene 6915) (UniProt P21731). Nature of the experiment: NVS_GPCR_hTXA2: NovaScreen (NVS) G Protein-Coupled Receptor Assay for human Thromboxane A2 Receptor (TXA2) (AID 2283282).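 Also: actives reduce bound radioligand signal relative to DMSO baseline.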 In short, it runs like this: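 Screening ran at 25 uM in duplicate, with concentration series for confirmed actives. Each test measures radioligand binding to human platelet protein after 1 h, cell-free, using filter-based scintillation detection of signal loss relative to DMSO.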

The target of experiment [4] is human Leukotriene B4 Receptor 1 (LTB4-BLT1), LTB4R (gene 1241) (UniProt Q15722). Nature of the experiment: NVS_GPCR_hLTB4_BLT1: NovaScreen (NVS) G Protein-Coupled Receptor Assay for human Leukotriene B4 Receptor 1 (LTB4-BLT1) (AID 2283271). In short, it runs like this: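 Cell-free human neutrophil receptor preparation, 1 h exposure, radioligand binding read by filter scintillation counting. Single 25 uM duplicate screen, then concentration series topping at 50 uM; binding loss scored against DMSO baseline.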

For experiment [5], the target named is Muscarinic acetylcholine receptor M2 (Homo sapiens) (UniProt P08172). Nature of the experiment: NVS_GPCR_hM2: NovaScreen (NVS) G Protein-Coupled Receptor Assay for human Muscarinic, M2 Receptor (AID 2283273). In outline:
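Radioligand competition binding, cell-free, receptor from CHO; 1 h incubation; scintillation detection. Primary testing at 25 uM in duplicate.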

In experiment [6] the target is human Muscarinic, M4 Receptor, CHRM4 (gene 1132) (UniProt P08173). The experiment can be described thus: NVS_GPCR_hM4: NovaScreen (NVS) G Protein-Coupled Receptor Assay for human Muscarinic, M4 Receptor (AID 2283274). In outline:
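Filter-based scintillation counting of radioligand bound to CHO-expressed human M4 preparations after 1 h; loss of signal fitted versus DMSO. Initial duplicate testing at 25 uM, concentration-response follow-up for actives.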

The target of experiment [7] is Muscarinic acetylcholine receptor M5 (Homo sapiens) (UniProt P08912). The experiment can be described thus: NVS_GPCR_hM5: NovaScreen (NVS) G Protein-Coupled Receptor Assay for human Muscarinic, M5 Receptor (AID 2283275). In outline: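 Chemicals passing a primary duplicate screen at 25 uM were run as singleton concentration series, maximum 50 uM. Displacement of a specific radioligand from CHO-extracted receptor was read by filter scintillation after 1 h, relative to DMSO.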
Chain of Muscarinic acetylcholine receptor M5 (Homo sapiens) (P08912 whole entry, looked up): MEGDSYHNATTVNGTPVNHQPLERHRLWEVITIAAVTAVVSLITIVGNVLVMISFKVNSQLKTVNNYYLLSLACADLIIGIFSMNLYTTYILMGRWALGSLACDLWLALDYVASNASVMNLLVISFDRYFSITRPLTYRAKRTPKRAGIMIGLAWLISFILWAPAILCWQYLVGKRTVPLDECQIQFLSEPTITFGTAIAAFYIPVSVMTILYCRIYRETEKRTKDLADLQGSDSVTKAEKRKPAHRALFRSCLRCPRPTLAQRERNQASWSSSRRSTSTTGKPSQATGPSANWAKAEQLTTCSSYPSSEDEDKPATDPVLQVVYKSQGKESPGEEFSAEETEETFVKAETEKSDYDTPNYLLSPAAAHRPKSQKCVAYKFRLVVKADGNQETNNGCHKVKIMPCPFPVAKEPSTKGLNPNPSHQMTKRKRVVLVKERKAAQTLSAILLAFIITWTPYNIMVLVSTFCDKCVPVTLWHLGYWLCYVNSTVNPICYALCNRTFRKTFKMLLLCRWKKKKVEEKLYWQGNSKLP

In experiment [8] the target is human Neuropeptide Receptor Y1 (NPY1), NPY1R (gene 4886) (UniProt P25929). The experiment can be described thus: NVS_GPCR_hNPY1: NovaScreen (NVS) G Protein-Coupled Receptor Assay for human Neuropeptide Receptor Y1 (NPY1) (AID 2283276). In short, it runs like this:
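Displacement of specific radioligand from NPY1 receptor of SK-N-MC origin, read by filtration and scintillation after 1 h. Compounds first tested at 25 uM in duplicate, then actives in concentration series; signal loss relative to DMSO.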

The target in experiment [9] is human Opioid Receptor Delta 1 (Opiate D1), OPRD1 (gene 4985) (UniProt P41143). The experiment can be described thus: NVS_GPCR_hOpiate_D1: NovaScreen (NVS) G Protein-Coupled Receptor Assay for human Opioid Receptor Delta 1 (Opiate D1) (AID 2283280). In outline: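 Membrane preparations from CHO cells bearing the human receptor were incubated 1 h with test chemical, and bound radioligand was counted after filtration. Actives from 25 uM duplicate screening were retested in concentration-response.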
Chain of human Opioid Receptor Delta 1 (Opiate D1), OPRD1 (gene 4985) (P41143 whole entry, looked up): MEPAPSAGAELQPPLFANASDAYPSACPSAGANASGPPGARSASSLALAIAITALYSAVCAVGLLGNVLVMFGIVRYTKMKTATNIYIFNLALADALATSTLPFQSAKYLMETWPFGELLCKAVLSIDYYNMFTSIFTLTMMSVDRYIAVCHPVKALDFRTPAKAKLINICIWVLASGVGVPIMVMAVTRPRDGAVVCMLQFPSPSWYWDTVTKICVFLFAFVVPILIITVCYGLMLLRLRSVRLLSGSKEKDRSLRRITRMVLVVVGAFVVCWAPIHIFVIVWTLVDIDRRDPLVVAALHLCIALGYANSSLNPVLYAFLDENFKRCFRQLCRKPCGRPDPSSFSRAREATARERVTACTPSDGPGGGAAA

In experiment [10] the target is human Orphanin, Opioid Related Nociceptin Receptor 1 (ORL1), OPRL1 (gene 4987) (UniProt P41146). The experiment can be described thus: NVS_GPCR_hORL1: NovaScreen (NVS) G Protein-Coupled Receptor Assay for human Orphanin, Opioid Related Nociceptin Receptor 1 (ORL1) (AID 2283283). In short, it runs like this:
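Cell-free binding using HEK293-derived receptor protein: radioligand displacement measured by filter scintillation 1 hour after dosing. Primary testing at 25 uM in duplicate, followed by singleton concentration series up to 50 uM; DMSO served as negative control.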

In experiment [11] the target is rat Serotonin, 5-Hydroxytryptamine Receptor 1 (5HT1), Non-Selective Binding, Htr1a (gene 24473) (UniProt P19327). The experiment can be described thus: NVS_GPCR_r5HT1_NonSelective: NovaScreen (NVS) G Protein-Coupled Receptor Assay for rat Serotonin, 5-Hydroxytryptamine Receptor 1 (5HT1), Non-Selective Binding (AID 2283286). In short, it runs like this: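 Binding of a radioligand to rat cortex membranes is read by filtration and scintillation counting after 1 h. Compounds were screened at 25 uM in duplicate. Actives were then titrated to a top of 50 uM. DMSO is the baseline.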

Experiment [12] deals with rabbit Platelet Activating Factor Receptor (PAF), gene 100354046. The experiment can be described thus: NVS_GPCR_rabPAF: NovaScreen (NVS) G Protein-Coupled Receptor Assay for rabbit Platelet Activating Factor Receptor (PAF) (AID 2283287). In outline: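 Rabbit platelet membrane preparation; radioligand displacement read by filter-based scintillation counting 1 h after dosing, loss of signal versus DMSO. Primary screen in duplicate at 25 uM, actives followed up in concentration series.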

Experiment [13] addresses rat Adrenergic, Alpha 1, Non-selective Receptor (Adra1), Adra1a (gene 29412) (UniProt P43140). The experiment can be described thus: NVS_GPCR_rAdra1_NonSelective: NovaScreen (NVS) G Protein-Coupled Receptor Assay for rat Adrenergic, Alpha 1, Non-selective Receptor (Adra1) (AID 2283289). In short, it runs like this:
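Chemicals first screened in duplicate at 25 uM, then actives tested in concentration series up to 50 uM. Binding measured as displacement of radioligand from rat forebrain membrane receptors, 1 h, filtration with scintillation readout; DMSO baseline.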

In experiment [14] the target is human Opioid Receptor Mu (Opiate Mu), OPRM1 (gene 4988) (UniProt P35372). The experiment can be described thus: NVS_GPCR_hOpiate_mu: NovaScreen (NVS) G Protein-Coupled Receptor Assay for human Opioid Receptor Mu (Opiate Mu) (AID 2283290).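 Also: hits lower bound tracer signal versus DMSO meaning displacement of the ligand.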 In outline: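 Here, radioligand binding to CHO-extracted receptor was measured after 2.5 h using filter-based scintillation detection. Initial single-concentration screening used 25 uM in duplicate with plate controls; confirmed actives went to concentration-response testing.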
Chain of human Opioid Receptor Mu (Opiate Mu), OPRM1 (gene 4988) (P35372 whole entry, looked up): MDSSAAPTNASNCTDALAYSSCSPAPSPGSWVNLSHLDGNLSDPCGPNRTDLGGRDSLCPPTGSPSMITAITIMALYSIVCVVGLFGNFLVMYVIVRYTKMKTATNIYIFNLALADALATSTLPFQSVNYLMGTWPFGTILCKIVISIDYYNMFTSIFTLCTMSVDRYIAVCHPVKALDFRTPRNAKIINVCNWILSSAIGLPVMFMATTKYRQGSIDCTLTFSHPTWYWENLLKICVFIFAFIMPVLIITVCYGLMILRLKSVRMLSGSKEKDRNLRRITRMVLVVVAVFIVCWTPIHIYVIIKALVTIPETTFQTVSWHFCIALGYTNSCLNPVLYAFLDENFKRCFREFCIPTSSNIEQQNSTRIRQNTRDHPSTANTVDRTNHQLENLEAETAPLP

For experiment [15], the target named is guinea pig Bradykinin Receptor B2 (BK2), BDKRB2 (gene 100135486) (UniProt O70526). The experiment can be described thus: NVS_GPCR_gBK2: NovaScreen (NVS) G Protein-Coupled Receptor Assay for guinea pig Bradykinin Receptor B2 (BK2) (AID 2283292). In short, it runs like this: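 Guinea pig ileum membrane preparation incubated 1 h with radioligand and test chemical; bound counts measured after filtration. Primary duplicate screening at 25 uM, then singleton concentration series with a 50 uM top dose; DMSO as baseline.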
Chain of guinea pig Bradykinin Receptor B2 (BK2), BDKRB2 (gene 100135486) (O70526 whole entry, looked up): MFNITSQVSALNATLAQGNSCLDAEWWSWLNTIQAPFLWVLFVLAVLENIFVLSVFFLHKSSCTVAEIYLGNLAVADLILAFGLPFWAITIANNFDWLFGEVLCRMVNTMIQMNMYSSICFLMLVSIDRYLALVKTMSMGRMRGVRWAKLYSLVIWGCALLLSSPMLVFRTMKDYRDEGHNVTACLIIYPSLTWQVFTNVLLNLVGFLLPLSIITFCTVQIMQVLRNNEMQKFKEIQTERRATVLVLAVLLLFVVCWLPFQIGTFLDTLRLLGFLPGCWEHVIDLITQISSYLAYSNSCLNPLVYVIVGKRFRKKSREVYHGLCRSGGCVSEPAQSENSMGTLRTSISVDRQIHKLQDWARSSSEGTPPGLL

Experiment [16] addresses guinea pig Serotonin, 5-Hydroxytryptamine Receptor 4 (5HT4), HTR4 (gene 100135548) (UniProt O70528). The experiment can be described thus: NVS_GPCR_g5HT4: NovaScreen (NVS) G Protein-Coupled Receptor Assay for guinea pig Serotonin, 5-Hydroxytryptamine Receptor 4 (5HT4) (AID 2283294). In short, it runs like this:
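Compounds first screened in duplicate at 25 uM, actives followed up in concentration series. Binding measured as displacement of specific radioligand from guinea pig striatal membranes, 1 h, filter-based scintillation read-out versus DMSO baseline.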

Experiment [17] addresses rat Serotonin, 5-Hydroxytryptamine Receptor (5HT), Non-Selective Binding, Htr1a (gene 24473) (UniProt P19327). The experiment can be described thus: NVS_GPCR_r5HT_NonSelective: NovaScreen (NVS) G Protein-Coupled Receptor Assay for rat Serotonin, 5-Hydroxytryptamine Receptor (5HT), Non-Selective Binding (AID 2283295). In outline: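 Rat cortex membrane preparation incubated 1 h with radioligand and test chemical; bound radioactivity counted after filtration. Screening began in duplicate at 25 uM with concentration-series follow-up; fitting relative to DMSO.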

In experiment [18] the target is rat Adrenergic, Alpha 1A Receptor (Adra1A), Adra1a (gene 29412) (UniProt P43140). Nature of the experiment: NVS_GPCR_rAdra1A: NovaScreen (NVS) G Protein-Coupled Receptor Assay for rat Adrenergic, Alpha 1A Receptor (Adra1A) (AID 2283296). In outline:
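Filter radiodetection after 1 h competitive binding on CEC-pretreated rat cortical membranes. Duplicate single-point screening at 25 uM; active chemicals retested across concentration series.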

Experiment [19] relates to rat Adrenergic, Alpha 1B Receptor (Adra1B), gene 24173. Nature of the experiment: NVS_GPCR_rAdra1B: NovaScreen (NVS) G Protein-Coupled Receptor Assay for rat Adrenergic, Alpha 1B Receptor (Adra1B) (AID 2283297). In short, it runs like this:
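Filter-binding radioligand competition on membranes from rat liver, read after 1 h by scintillation counting. Single-concentration duplicate screen at 25 uM, followed by concentration-response on actives, normalised to DMSO.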

The target in experiment [20] is Neuropeptide Y receptor type 2 (Homo sapiens) (UniProt P49146). Nature of the experiment: NVS_GPCR_hNPY2: NovaScreen (NVS) G Protein-Coupled Receptor Assay for human Neuropeptide Receptor Y2 (NPY2) (AID 2283277). In outline:
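Chemicals were first tested in duplicate at 25 uM, then actives in singleton concentration series to 50 uM. Tracer binding to SK-N-MC-derived protein measured cell-free after 1 h via filter scintillation; signal loss relative to DMSO.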

From PubChem BioAssay (EPA / NIEHS) come the findings set out here.

Several values for one entry are separate records, joined by “and”; a condition that tells them apart may be missing. Identical values can stand only once. Results filed as inconclusive are left out. Where a structure was tested more than once in an assay, its records may differ in their call. Activity calls are given as the source filed them. The calls were made as follows: active = hit-call score of the fitted dose curve at least 0.9, where 1 is the maximum; inconclusive = response in the unintended direction; inactive = score below 0.9.

Chain of Muscarinic acetylcholine receptor M2 (Homo sapiens) (P08172 whole entry, looked up): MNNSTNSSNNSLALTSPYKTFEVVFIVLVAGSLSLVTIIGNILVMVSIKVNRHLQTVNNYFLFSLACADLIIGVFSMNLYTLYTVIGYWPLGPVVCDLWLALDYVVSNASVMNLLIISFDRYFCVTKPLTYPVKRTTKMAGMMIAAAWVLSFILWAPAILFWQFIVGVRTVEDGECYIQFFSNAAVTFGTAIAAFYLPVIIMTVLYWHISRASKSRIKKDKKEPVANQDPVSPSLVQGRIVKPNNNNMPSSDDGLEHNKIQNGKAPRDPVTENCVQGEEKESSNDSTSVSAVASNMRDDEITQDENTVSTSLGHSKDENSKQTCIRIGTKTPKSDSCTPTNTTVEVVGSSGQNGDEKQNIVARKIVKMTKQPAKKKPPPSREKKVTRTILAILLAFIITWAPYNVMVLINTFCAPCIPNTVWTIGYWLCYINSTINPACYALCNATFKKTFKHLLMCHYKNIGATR
Chain of human Neurokinin, NK2 Receptor, TACR2 (gene 6865) (P21452 whole entry, looked up): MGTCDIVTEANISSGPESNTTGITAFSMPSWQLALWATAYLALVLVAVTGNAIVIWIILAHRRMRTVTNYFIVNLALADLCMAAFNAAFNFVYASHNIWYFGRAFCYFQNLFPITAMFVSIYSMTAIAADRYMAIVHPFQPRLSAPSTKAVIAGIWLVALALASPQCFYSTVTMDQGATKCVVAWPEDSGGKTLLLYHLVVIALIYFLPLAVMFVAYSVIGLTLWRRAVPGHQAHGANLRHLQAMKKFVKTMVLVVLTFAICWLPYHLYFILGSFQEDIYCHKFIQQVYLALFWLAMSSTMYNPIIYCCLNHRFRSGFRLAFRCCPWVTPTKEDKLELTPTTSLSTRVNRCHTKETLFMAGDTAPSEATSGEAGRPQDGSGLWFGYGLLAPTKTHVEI
Chain of D(1A) dopamine receptor (Homo sapiens) (P21728 whole entry, looked up): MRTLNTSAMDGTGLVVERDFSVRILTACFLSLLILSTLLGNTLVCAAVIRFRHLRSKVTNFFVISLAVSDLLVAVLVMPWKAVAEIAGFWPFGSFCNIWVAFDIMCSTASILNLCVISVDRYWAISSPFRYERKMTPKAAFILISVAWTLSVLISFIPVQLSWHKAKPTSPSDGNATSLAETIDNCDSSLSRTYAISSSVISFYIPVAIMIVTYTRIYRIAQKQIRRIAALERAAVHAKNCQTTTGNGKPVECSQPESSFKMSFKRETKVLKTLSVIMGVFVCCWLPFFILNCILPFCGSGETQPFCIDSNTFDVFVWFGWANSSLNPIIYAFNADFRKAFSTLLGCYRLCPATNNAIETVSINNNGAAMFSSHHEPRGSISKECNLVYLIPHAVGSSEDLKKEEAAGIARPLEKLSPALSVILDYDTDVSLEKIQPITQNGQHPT
Chain of human Thromboxane A2 Receptor (TXA2), TBXA2R (gene 6915) (P21731 whole entry, looked up): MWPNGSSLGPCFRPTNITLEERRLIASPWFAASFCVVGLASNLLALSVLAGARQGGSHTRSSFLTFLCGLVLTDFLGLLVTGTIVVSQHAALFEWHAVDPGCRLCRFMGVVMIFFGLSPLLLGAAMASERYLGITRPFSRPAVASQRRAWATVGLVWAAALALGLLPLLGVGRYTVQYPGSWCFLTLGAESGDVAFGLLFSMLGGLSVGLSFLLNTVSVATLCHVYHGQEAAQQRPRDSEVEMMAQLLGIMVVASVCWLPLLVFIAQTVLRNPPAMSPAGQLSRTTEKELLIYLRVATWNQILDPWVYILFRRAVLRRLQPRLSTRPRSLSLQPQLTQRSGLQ
Chain of human Muscarinic, M4 Receptor, CHRM4 (gene 1132) (P08173 whole entry, looked up): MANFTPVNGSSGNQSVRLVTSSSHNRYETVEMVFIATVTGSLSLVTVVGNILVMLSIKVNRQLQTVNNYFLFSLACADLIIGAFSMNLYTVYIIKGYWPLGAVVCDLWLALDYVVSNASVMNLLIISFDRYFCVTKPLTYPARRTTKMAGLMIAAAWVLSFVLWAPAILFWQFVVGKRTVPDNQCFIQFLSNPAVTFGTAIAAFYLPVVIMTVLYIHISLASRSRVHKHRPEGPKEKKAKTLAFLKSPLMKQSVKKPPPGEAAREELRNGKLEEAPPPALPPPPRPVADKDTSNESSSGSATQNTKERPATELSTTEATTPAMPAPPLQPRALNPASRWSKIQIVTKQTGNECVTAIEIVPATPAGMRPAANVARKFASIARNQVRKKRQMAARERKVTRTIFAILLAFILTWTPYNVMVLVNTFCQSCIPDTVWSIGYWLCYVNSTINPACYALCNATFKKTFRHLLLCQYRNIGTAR
Chain of human Orphanin, Opioid Related Nociceptin Receptor 1 (ORL1), OPRL1 (gene 4987) (P41146 whole entry, looked up): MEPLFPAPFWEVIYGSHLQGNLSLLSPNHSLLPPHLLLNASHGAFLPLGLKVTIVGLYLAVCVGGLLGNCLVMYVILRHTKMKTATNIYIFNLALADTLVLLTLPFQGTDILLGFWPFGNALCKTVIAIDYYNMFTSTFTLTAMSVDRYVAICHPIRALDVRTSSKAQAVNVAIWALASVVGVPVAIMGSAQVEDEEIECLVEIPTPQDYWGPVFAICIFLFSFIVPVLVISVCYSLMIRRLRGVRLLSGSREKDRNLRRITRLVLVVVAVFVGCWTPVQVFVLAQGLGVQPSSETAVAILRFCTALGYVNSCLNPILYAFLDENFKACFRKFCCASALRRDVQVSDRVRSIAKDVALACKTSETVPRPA
Chain of guinea pig Serotonin, 5-Hydroxytryptamine Receptor 4 (5HT4), HTR4 (gene 100135548) (O70528 whole entry, looked up): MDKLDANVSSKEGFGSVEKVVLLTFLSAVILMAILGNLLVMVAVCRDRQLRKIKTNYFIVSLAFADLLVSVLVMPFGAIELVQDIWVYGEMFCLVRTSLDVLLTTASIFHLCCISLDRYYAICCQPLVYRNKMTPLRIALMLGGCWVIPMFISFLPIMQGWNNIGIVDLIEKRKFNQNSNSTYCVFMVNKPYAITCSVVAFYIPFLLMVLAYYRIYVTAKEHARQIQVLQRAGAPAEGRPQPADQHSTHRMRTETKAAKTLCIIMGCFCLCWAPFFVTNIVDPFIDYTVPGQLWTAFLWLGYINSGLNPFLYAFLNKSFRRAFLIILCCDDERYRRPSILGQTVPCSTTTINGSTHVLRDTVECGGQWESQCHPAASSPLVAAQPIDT
Chain of Neuropeptide Y receptor type 2 (Homo sapiens) (P49146 whole entry, looked up): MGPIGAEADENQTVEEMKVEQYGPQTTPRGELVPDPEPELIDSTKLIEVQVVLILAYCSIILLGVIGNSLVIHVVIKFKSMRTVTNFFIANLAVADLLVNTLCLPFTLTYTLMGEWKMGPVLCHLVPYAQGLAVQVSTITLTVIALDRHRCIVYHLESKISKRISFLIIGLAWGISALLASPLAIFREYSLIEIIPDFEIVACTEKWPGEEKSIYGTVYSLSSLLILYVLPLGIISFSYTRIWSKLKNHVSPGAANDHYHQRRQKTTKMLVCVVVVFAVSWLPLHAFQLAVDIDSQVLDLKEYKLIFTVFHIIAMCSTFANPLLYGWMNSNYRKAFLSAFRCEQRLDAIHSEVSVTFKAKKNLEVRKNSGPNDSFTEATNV

A word on the AC50: it is the concentration giving half of the maximal activity seen. `O=S1(=O)CC(Cl)(Cl)C(Cl)(Cl)C1`: the AC50 in experiment [1] is 20.1 µM (active). Moreover, the result in experiment [2] and in experiment [3] was inactive.
For `COc1ccccc1NC(=O)CC(C)=O`, the call in experiment [3] was inactive.
As for `N#CCCCC(C#N)CCC#N` (configuration not stated), the compound was classed as inactive in experiment [1].
Turning to `O=C(c1ccc(OCCN2CCCCC2)cc1)c1c(-c2ccc(O)cc2)sc2cc(O)ccc12`, the AC50 in experiment [1] is 0.948 µM (active); in experiment [5], 2.92 µM (active); in experiment [6], 4.93 µM (active); in [7], 3.7 µM (active); in [8], 7.83 µM (active); in [2], 3.58 µM (active). The AC50 in experiment [9] is 5.28 µM (active); in [10], 0.982 µM (active); in experiment [11], 18.5 µM (active); in experiment [12] it was 12.1 µM (active); in experiment [13] it was 1.49 µM (active); in experiment [14] it was 711 nM (active). Moreover, the half-maximal activity concentration (AC50) was 4.36 µM (active) in [16], 5.24 µM (active) in experiment [17], 5.36 µM (active) in [18] and 5.62 µM (active) in experiment [19]. The outcome in experiment [4] and in [15] was inactive.
For the compound `c1ccc2c(c1)-c1ccc3ccc4cccc5cc-2c1c3c45`, in experiment [1], the call was inactive. The AC50 in experiment [14] was 3450 nM (active).
`Cc1cc(O)c(C)c(C)c1O`: the outcome in [3] was inactive.
Consider `C#C[C@]1(O)CC[C@H]2[C@@H]3CCc4cc(O)ccc4[C@H]3CC[C@@]21C`, for which the AC50 in experiment [14] is 25 µM (active) and 6.05 µM (active); in [16], 2.64 µM (active). In addition, the compound was called inactive in experiment [14].
For `CCOC(=O)C=Cc1ccccc1`, the AC50 in experiment [5] was 38.6 µM (active).
As to `O=C1OC2(c3ccc(O)cc3Oc3cc(O)ccc32)c2ccccc21`, the call in [2] was inactive.
`Cc1cccc(O)c1`: in experiment [3], the outcome was inactive.
Regarding `CC(=O)OCC=C(C)CCC=C(C)CCC=C(C)C`, the result in experiment [1] was inactive.
In the case of `CC(=O)c1cccnc1`, the compound was classed as inactive in experiment [5].
As for `CCC(=O)OC/C=C(\C)CCC=C(C)C`, the result in experiment [1] was inactive.
On the same count and under the same terms, the value for `CC(C)(O)CCc1ccccc1` was “inactive”; that for `C=C1CC[C@H]2O[C@]2(C)CC[C@@H]2[C@@H]1CC2(C)C` was “inactive”.
For the compound `CC/C=C\C#N`, the compound was called inactive in experiment [3].
The same measure, in the same setting: the value for `CC(C)(C)c1cc(CCC(=O)OCCSCCOC(=O)CCc2cc(C(C)(C)C)c(O)c(C(C)(C)C)c2)cc(C(C)(C)C)c1O` was “inactive”.
With `Cc1cc(N)n(-c2ccccc2)n1`, in experiment [5], the AC50 is 13.9 µM (active).
In the case of `CCCCOCCOCCO`, the compound was called inactive in experiment [2].
Turning to `CC/C(=C(\c1ccccc1)c1ccc(OCCN(C)C)cc1)c1ccccc1`, the AC50 in [5] is 19.3 µM (active); in experiment [6], 10.1 µM (active); in [7], 7.13 µM (active); in [20], 11.9 µM (active); in experiment [2], 6.84 µM (active); in experiment [10], 9.83 µM (active). Besides, the compound was classed as inactive in [2], in experiment [9], in experiment [12], in experiment [14] and in [15].
